Measured values: PubChem BioAssay (NCI)
About 83,000 compounds went through this panel and 20% of them were active in at least one assay; those are over-represented in the sample as a whole.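 Interpretation: 100, growth as untreated; towards 0, rising growth inhibition; 0, no net growth; 0 to -100, cell death. Compounds scoring below 10 were considered active.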 The source made the active and inactive calls.

Key:
Assay in all cases: NCI-60 one-dose screen, 48 h (100 = growth as untreated, 0 = no growth, -100 = all killed)
Details in all cases: 10 µM
[1] = system: SK-MEL-2 melanoma
[2] = system: SN12C renal
[3] = system: UO-31 renal
[4] = system: TK-10 renal
[5] = system: ACHN renal
[6] = system: CAKI-1 renal
[7] = system: A498 renal
[8] = system: CCRF-CEM leukemia
[9] = system: MOLT-4 leukemia
[10] = system: SR leukemia
[11] = system: RPMI-8226 leukemia
[12] = system: OVCAR-8 ovarian
[13] = system: OVCAR-5 ovarian
[14] = system: OVCAR-4 ovarian
[15] = system: SK-OV-3 ovarian
[16] = system: IGROV1 ovarian
[17] = system: OVCAR-3 ovarian
[18] = system: HS 578T breast
[19] = system: NCI/ADR-RES ovarian

Measured: growth

O=C1NN(c2ccccc2)C(c2cccnc2)=N/C1=C\c1cccnc1
active: [8] -22%
inactive: [1] 103% | [2] 102% | [3] 82.7% | [4] 110% | [5] 95.4% | [6] 89% | [7] 52.3% | [9] 96.4% | [10] 73.6% | [11] 83.3% | [12] 106% | [13] 85.8% | [14] 94.3% | [15] 104% | [16] 103% | [17] 89.8% | [18] 87.1% | [19] 91.2%

CCCc1c(C)nc2scc(-c3ccc(Cl)cc3)n2c1=O
inactive: [1] 95.1% | [2] 96.3% | [3] 73% | [4] 102% | [5] 95.3% | [6] 96.6% | [7] 98.2% | [8] 95% | [9] 87.1% | [10] 83.1% | [11] 96.4% | [12] 107% | [13] 104% | [14] 97.3% | [15] 103% | [16] 107% | [17] 104% | [18] 101% | [19] 101%

O=C(O)c1cc(C(F)(F)F)cc(C(F)(F)F)c1
inactive: [1] 97.1% | [2] 104% | [3] 77.8% | [4] 135% | [5] 105% | [6] 99.6% | [7] 84.4% | [8] 102% | [9] 95% | [10] 85.3% | [11] 104% | [12] 106% | [13] 107% | [14] 108% | [15] 112% | [16] 114% | [17] 107% | [19] 107%

O=C(Nc1cccc(C(F)(F)F)c1)C(Cl)Cl
inactive: [1] 97.4% | [2] 105% | [3] 80.6% | [4] 108% | [5] 103% | [6] 105% | [7] 101% | [8] 98.8% | [9] 98.4% | [10] 94.3% | [11] 98.5% | [12] 98.7% | [13] 105% | [14] 110% | [15] 103% | [16] 92.5% | [18] 107% | [19] 104%

COc1ccc(-n2nnc3c(sc4ccccc43)c2=O)cc1
active: [3] 1.83% | [4] 8.22% | [5] -22.3% | [7] -2.38% | [14] -46.9% | [15] -15.6% | [16] -0.829%
inactive: [1] 77.1% | [2] 61.9% | [6] 36.6% | [8] 89.9% | [9] 99.5% | [10] 51.1% | [11] 72% | [12] 29.1% | [13] 80.2% | [17] 24% | [18] 21.4% | [19] 52.9%

COc1ccc2c(=O)cc(C(Cl)(Cl)Cl)oc2c1
inactive: [5] 10.6% | [13] 16.6% | [19] 10.3%
active: [1] -75.2% | [2] 2.57% | [3] -19.3% | [4] -20.4% | [6] -14.5% | [7] -68.5% | [8] -21.2% | [9] -23.9% | [10] -25.6% | [11] -27.2% | [12] -1.14% | [14] -12.9% | [15] 9.34% | [16] -7.04% | [17] -19.7% | [18] -13.9%

COc1cc(Nc2ccnc(N3CCN(c4ccnc5cc(Cl)ccc45)CC3)n2)cc(OC)c1
active: [1] -42.2% | [3] -1.54% | [4] -4.71% | [7] -1.87% | [8] 3.84% | [9] -45.9% | [10] -17% | [11] -27.6% | [12] 1.09% | [15] 6.6% | [16] 3.24% | [19] 7.19%
inactive: [2] 19% | [5] 13.2% | [6] 20.2% | [13] 30.8% | [14] 30.4% | [17] 15%

NCCNc1ccc2cc(-c3nc4ccccc4[nH]3)c(=O)oc2c1
inactive: [1] 106% | [2] 92.2% | [3] 81.7% | [4] 128% | [5] 95.8% | [6] 96.3% | [7] 94.7% | [8] 81.9% | [9] 88.4% | [10] 86.2% | [11] 95.7% | [12] 98.2% | [13] 101% | [14] 86.1% | [15] 104% | [16] 99.8% | [17] 98.7% | [19] 95.1%

CCCCCCOc1ccc(/C=C/C(=O)c2ccc(B(O)O)cc2)cc1
inactive: [1] 78% | [2] 71.4% | [3] 51.6% | [4] 85.2% | [5] 89.5% | [6] 61.5% | [7] 70.4% | [8] 59.1% | [9] 58.3% | [10] 48.4% | [11] 46.2% | [12] 81.2% | [13] 77.3% | [14] 64.6% | [15] 87.3% | [16] 64.7% | [17] 97.1% | [18] 60.3% | [19] 77.4%

Nc1nc2c(nnn2C2CC(O)C(CO)O2)c(=O)[nH]1 (centres undefined)
inactive: [1] 42.8% | [2] 45.3% | [3] 30.9% | [4] 59.2% | [5] 23.3% | [6] 32.4% | [7] 55.7% | [8] 19.4% | [9] 30.4% | [10] 32% | [11] 36.2% | [12] 38.4% | [13] 87.8% | [14] 51.4% | [15] 20.2% | [16] 67.6% | [18] 75.4% | [19] 30.2%

COc1ccc(-c2ccc(-c3ccc(C(=N)N)c(F)c3)s2)cc1
active: [1] -75.3% | [2] -79.2% | [3] -86.8% | [4] -96.4% | [5] -89.7% | [6] -89.8% | [7] -97.4% | [8] -68.3% | [9] -80.1% | [10] -21.2% | [11] -65.6% | [12] -48.7% | [13] -91.7% | [14] -67.9% | [15] -93.8% | [16] -62.7% | [17] -96% | [19] -51.3%

Cc1cc(C)c(/C=C2\C(=O)Nc3ccc(NC(=O)CCCCCCC(=O)NO)cc32)[nH]1
inactive: [2] 44% | [3] 66% | [4] 10.6% | [5] 58.5% | [6] 68.7% | [8] 23.9% | [9] 13.2% | [10] 22.1% | [11] 40.6% | [12] 17.7% | [13] 15.9% | [14] 50.5% | [15] 31.3% | [16] 37.9% | [18] 21.6% | [19] 92.1%
active: [1] -5.24% | [7] -9.05%

COc1ccc(-c2nsc3c2NC(=O)CC3c2ccc(Cl)cc2)cc1 (centres undefined)
inactive: [1] 77.2% | [2] 83.8% | [3] 62.8% | [4] 83.9% | [5] 82.7% | [6] 80.2% | [7] 83.3% | [8] 74.4% | [9] 66.9% | [10] 67.8% | [11] 72.2% | [12] 90.2% | [13] 100% | [14] 99.8% | [15] 86.9% | [16] 77.6% | [17] 93.2% | [18] 95.3% | [19] 81.1%

CCOCC[P+](c1ccccc1)(c1ccccc1)c1ccccc1
inactive: [1] 51.2% | [2] 59% | [3] 75.9% | [4] 57.3% | [5] 94.2% | [6] 85.5% | [7] 72% | [8] 34.7% | [9] 47.6% | [10] 21.4% | [12] 46.5% | [13] 76.2% | [14] 36.4% | [15] 60.3% | [16] 46.9% | [18] 79.1% | [19] 100%
active: [11] 1.2%

CCc1ccc(-c2nnc(COc3ccc(-c4nc5cc(Cl)c(Cl)cc5[nH]4)cc3OC)o2)cc1
inactive: [1] 87.8% | [2] 21.9% | [3] 91.1% | [4] 75.7% | [5] 31% | [6] 78.6% | [7] 65.2% | [8] 63.5% | [9] 69.8% | [11] 56.9% | [12] 28.9% | [13] 103% | [14] 45.9% | [15] 96.9% | [16] 64.5% | [18] 77% | [19] 55%
active: [10] 0.504%

COC1OC2COC(c3ccccc3)OC2C(=O)C1NC(=O)c1ccccc1 (centres undefined)
inactive: [1] 94% | [2] 96.7% | [3] 72.5% | [4] 108% | [5] 98.9% | [6] 88.9% | [7] 116% | [8] 97.7% | [9] 110% | [10] 122% | [11] 97.3% | [12] 101% | [13] 93.7% | [14] 103% | [15] 105% | [16] 114% | [18] 96.6% | [19] 103%
